The text below walks through data of PubChem BioAssay.

Each structure is given as a SMILES string. Potency and affinity values are given separately. Results filed as inconclusive are left out. Where a call stands in place of a potency, no number is given. Calls of active or inactive are those of the source.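 How the source made its calls: active means signal-lowering compounds whose fitted half-maximal concentration is at or below twice the top tested dose in every run; inconclusive means runs disagree, flat 30 to 70% inhibition, or poor curve fit; inactive means the rest.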

This assay is described as follows: CMV-driven luciferase expression suppression in HEK293 – cell-based, luminescence, dry powder, counter-screen for Pax8 inhibitor project, dose response (AID 743020).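 Further: HEK293 cells stably expressing the CMV luciferase reporter.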 The settings on record: HEK293 CMV-luciferase reporter, SteadyGlo luminescence, 24 h; series mostly up to 35 µM. (In general: The purpose of a counterscreen is to sort out artefacts and off-target activity.)
For the compound `COC1C(CO)OC(n2c3c(Cl)cccc3c3c4c(c5c6cccc(Cl)c6[nH]c5c32)C(=O)NC4=O)C(O)C1O` (stereo not given), the result was inactive.
The value for `CCSc1nsc(NC(=O)Nc2cccc(F)c2)n1` was “inactive”.
Take `COc1ccc(C(=O)CCS(=O)(=O)c2ccc(C)cc2)cc1OC`: the call was inactive.
The value for `O=S(=O)(Nc1cc(Sc2ncn[nH]2)c(O)c2ccccc12)c1ccccc1` was “inactive”; that for `COc1cc(C2C3=C(COC3=O)OC(C)(C)Oc3cc4c(cc32)OCO4)cc(OC)c1OC` (stereo not given) was “inactive”.
As for `CCC(=O)N1CCN(c2ccc(NC(=O)c3ccc([N+](=O)[O-])o3)cc2)CC1`, the outcome was inactive.
`COc1cc(C(=O)NCC(c2cccs2)N2CCOCC2)ccc1OCc1ccc(Cl)cc1` (stereo not given): the compound was classed as inactive.
The value for `COc1ccc(CC2C(=O)NC(C)C(=O)N(C)C3Cc4ccc(cc4)Oc4cc(ccc4O)CC(C(=O)NC(C)C(=O)NC(C)C(=O)N2C)N(C)C3=O)cc1` (stereo not given) was “inactive”; that for `COC(=O)[C@]12CCCCC=C1N(Cc1cccc3ccccc13)C(=O)[C@H](CC(=O)N1CCN(C(=O)c3ccco3)CC1)C2` was “inactive”.
As to `Cc1ccc(S(=O)(=O)NCc2ccc(C(=O)N3CCN(c4ccc([N+](=O)[O-])cc4)CC3)cc2)cc1`, the compound was called inactive.
Consider `O=C(COC(=O)c1ccco1)Nc1cccc(S(=O)(=O)N2CCOCC2)c1`, for which the result was inactive.
For `O=C1[C@@H]2Cc3c([nH]c4ccccc34)C(c3cccc(Br)c3)N2C(=O)CN1C1CCN(Cc2ccccc2)CC1` (stereo not given in full) the value was “inactive”.
The value for `Cc1ccc(S(=O)(=O)N(C)C[C@H]2Oc3c(NC(=O)Nc4cccc5ccccc45)cccc3C(=O)N([C@@H](C)CO)C[C@@H]2C)cc1` was “inactive”; that for `N#Cc1nc(NCC(F)F)nc(Nc2cc(F)cc(F)c2)n1` was “inactive”.
In the case of `Cn1nnnc1Sc1ncnc2scc(-c3ccc[nH]3)c12`, the call was inactive.
Regarding `CCCOc1ccc2[nH]c(C(=O)N/N=C/c3cc(OC)c(OC)c(OC)c3)cc2c1`, the call was inactive.
For `Oc1ccc(C[C@H]2CNC(=S)N2CC2CCCN2C[C@H](Cc2ccc(O)cc2)N2C[C@H](Cc3ccc(O)cc3)N(CC3CCCCC3)C2=S)cc1` (stereo not given in full) the value was “inactive”; for `O=C(Nc1ccc(Cl)cc1)/C(=C/c1cccc(O)c1)c1nc2ccccc2s1`, “inactive”.
Turning to `C=C1C(=O)[C@]23C[C@H]1CC[C@H]2[C@]1(C)[C@@H](OC(C)=O)CC[C@@](C)(C(=O)O)[C@H]1C[C@@H]3O`, the call was inactive.
Regarding `COc1cccc2c1C(=O)c1c(O)c3c(c(O)c1C2=O)CC(O)(C(C)=NNC(=O)c1ccc(Cl)c(Cl)c1)CC3OC1CC(N)C(O)C(C)O1` (stereo not given), the result was inactive.
The value for `O=C(NC(Nc1nc2ccc([N+](=O)[O-])cc2s1)(C(F)(F)F)C(F)(F)F)c1cccnc1` was “inactive”; that for `CN(N=Nc1nc[nH]c1C(N)=O)C1CCCCC1` was “inactive”; that for `COC(=O)[C@@]12C[C@@H](CC(=O)N3CCN(C(=O)c4ccco4)CC3)C(=O)N(Cc3ccccc3)C1=CCC(C)(C)C2` was “inactive”.
For the compound `COc1ccc(OC)c2sc(N(CCCN(C)C)C(=O)CCS(=O)(=O)c3ccccc3)nc12`, the result was inactive.
Consider `Cc1cc(C)c(C(=O)/C=C/c2cccc3ccccc23)c(=O)[nH]1`, for which the result was inactive.
For `Cc1cc(C)n(-c2nc(NCCN(C)C)c3c4c(sc3n2)CCCC4)n1` the value was “inactive”; for `CC(C)C(=O)N1CCN(c2ccc(NC(=O)c3ccc([N+](=O)[O-])o3)cc2Cl)CC1`, “inactive”; for `O=C(N/N=C/c1c[nH]c2ccccc12)c1[nH]c2ccc(Br)cc2c1-c1ccccc1`, “inactive”.
With `COc1cc(NC(=O)c2ccc([N+](=O)[O-])o2)ccc1NC(=O)c1ccco1`, the call was inactive.
For `COCCN(CC(=O)NC1CCCCC1)C(=O)/C=C/C(=O)c1ccc(OC)cc1O` the value was “inactive”; for `CCCCCc1c(-c2ccccc2OC)ncn1CCc1ccccc1OC`, “inactive”.
Consider `COc1ccc(/C=C2\CN(Cc3ccccc3)C/C(=C\c3ccc(OC)c(O)c3)C2=O)cc1O`, for which the result was inactive.
The value for `COc1cccc2c1C(=O)c1c(O)c3c(c(O)c1C2=O)C[C@](O)(C(C)=O)C[C@H]3O[C@@H]1C[C@@H](N)[C@@H](O)[C@@H](C)O1` was “inactive”; that for `COc1ccc([N+](=O)[O-])c(S(=O)(=O)c2ccccc2)n1` was “inactive”; that for `BrC(=C\c1ccccc1)/C=N/n1cnnc1` was “inactive”.
For `O=[N+]([O-])c1cc2c(ccc3occc32)o1` the value was “inactive”; for `C=CCC[C@@H](Cc1ccc(F)cc1)C(=O)OC[C@@H](Cc1c[nH]c2ccccc12)NC(=O)[C@H](CC=C)CC(=O)N(CCO)Cc1ccccc1`, “inactive”.
For `CC(/C=C1\SC(=O)N(CC(=O)Nc2ccc(O)cc2)C1=O)=C\c1ccccc1` the value was “inactive”; for `CC[C@]1(O)C[C@@H]2CN(CCc3c([nH]c4ccccc34)[C@@](C(=O)OC)(c3cc4c(cc3OC)N(C)[C@H]3[C@@](O)(C(=O)OC)[C@H](OC(C)=O)[C@]5(CC)C=CCN6CC[C@]43[C@@H]65)C2)C1`, “inactive”; for `CN1CC(=O)N2C(c3ccc(Cl)cc3)c3[nH]c4ccccc4c3C[C@H]2C1=O` (stereo not given in full), “inactive”.
